{"source": "PubChem BioAssay AID504333", "about": "(National Center for Advancing Translational Sciences (NCATS), 2011)", "note": "Values joined by “and” are separate entries in the source; they are usually repeats but may differ in a detail not shown here. Equal values may be shown once. In all, about 360,000 compounds went through this assay and about 16,000 (4.4%) were called active. Not shown: some 9% with an inconclusive outcome. The call rests on the fitted dose curve; in most records, active means well fitted inhibition curve with a large enough effect; inconclusive means small, poorly fitted or top-dose-only effect; inactive means no such curve, though single readings can be large or run the other way. The sample as a whole holds a higher share of actives than the screen did. The source holds several records for some structures; these can differ, active in one and inactive in another. On the % scale 0 is the no-effect control and ±100 the full control effect; potency means the concentration at half of the fitted maximal effect."}
{"biological_target": "Bromodomain adjacent to zinc finger domain protein 2B (Homo sapiens) (UniProt Q9UIF8)", "sequence (Q9UIF8 whole entry, looked up, the tested form may be a part)": "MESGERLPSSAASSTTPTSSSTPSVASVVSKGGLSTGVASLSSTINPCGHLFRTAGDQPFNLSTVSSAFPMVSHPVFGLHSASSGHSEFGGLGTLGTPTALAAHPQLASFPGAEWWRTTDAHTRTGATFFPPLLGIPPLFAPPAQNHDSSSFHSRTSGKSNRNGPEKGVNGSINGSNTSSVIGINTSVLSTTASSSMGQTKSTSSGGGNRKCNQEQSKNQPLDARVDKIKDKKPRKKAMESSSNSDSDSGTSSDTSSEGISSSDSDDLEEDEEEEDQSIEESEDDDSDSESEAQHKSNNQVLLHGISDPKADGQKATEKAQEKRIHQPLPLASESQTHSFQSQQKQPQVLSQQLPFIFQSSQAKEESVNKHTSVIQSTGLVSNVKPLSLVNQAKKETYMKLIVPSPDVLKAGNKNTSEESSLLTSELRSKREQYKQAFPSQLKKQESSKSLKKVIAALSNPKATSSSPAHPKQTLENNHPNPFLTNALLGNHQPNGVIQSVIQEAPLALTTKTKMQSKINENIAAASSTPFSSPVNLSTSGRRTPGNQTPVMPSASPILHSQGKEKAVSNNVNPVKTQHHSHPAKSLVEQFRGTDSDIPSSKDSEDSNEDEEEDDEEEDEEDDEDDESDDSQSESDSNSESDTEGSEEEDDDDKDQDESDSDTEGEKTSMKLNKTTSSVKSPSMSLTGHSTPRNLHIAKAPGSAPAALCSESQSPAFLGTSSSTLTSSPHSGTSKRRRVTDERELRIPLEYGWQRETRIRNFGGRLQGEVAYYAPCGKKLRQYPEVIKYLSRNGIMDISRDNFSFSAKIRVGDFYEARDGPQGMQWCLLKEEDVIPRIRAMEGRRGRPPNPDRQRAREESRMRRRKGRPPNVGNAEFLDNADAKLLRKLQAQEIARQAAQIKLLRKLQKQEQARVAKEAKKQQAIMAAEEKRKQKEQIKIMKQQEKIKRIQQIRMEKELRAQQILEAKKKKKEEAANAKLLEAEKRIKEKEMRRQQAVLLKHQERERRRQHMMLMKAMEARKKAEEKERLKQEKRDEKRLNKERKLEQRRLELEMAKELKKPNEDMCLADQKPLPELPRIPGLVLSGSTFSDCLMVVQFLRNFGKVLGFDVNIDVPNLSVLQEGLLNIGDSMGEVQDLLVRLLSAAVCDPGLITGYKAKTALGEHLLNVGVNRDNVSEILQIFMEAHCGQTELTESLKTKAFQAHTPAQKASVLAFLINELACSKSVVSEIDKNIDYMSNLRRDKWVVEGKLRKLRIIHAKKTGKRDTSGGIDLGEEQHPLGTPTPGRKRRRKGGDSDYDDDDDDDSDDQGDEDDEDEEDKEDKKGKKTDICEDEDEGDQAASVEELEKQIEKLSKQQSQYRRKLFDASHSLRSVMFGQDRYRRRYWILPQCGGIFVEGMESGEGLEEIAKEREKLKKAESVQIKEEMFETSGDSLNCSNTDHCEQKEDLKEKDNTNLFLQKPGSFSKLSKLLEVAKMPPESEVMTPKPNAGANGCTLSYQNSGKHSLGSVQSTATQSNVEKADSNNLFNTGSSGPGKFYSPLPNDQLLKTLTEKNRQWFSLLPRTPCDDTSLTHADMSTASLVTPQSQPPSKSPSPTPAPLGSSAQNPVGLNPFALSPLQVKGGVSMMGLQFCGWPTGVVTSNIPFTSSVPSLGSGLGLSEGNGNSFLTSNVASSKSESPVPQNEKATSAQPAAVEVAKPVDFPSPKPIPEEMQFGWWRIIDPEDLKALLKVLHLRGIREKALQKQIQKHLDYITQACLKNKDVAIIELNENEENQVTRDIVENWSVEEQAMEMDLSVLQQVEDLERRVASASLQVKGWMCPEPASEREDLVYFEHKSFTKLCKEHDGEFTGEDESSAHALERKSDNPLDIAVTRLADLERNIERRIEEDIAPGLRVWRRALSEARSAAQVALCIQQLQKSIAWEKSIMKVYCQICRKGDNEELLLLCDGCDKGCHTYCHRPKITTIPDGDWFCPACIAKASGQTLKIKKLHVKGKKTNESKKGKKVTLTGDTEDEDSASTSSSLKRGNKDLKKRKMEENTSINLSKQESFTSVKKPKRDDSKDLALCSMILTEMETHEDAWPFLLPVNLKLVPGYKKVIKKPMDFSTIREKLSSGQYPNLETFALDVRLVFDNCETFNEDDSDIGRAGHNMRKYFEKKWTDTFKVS", "assay": "qHTS Assay for Inhibitors of BAZ2B; further: nearly all actives have a fitted effect of over 60% in size", "settings": "AlphaScreen BAZ2B-H3K14Ac peptide displacement; series mostly up to 114 µM; activity change, negative = inhibition: at the top concentration", "procedure,_shortened": "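Protein-peptide AlphaScreen: BAZ2B 50 nM, b-H3K14Ac 50 nM, 1x PBS pH 7.4 + 0.01% Tween-20. Preincubation 30 min RT; cpd 30 min RT (top 110 uM); beads 20 min RT, light-protected.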"}
{"compound": "CCN1CCN(c2ncc3c(n2)CC(c2ccccc2O)CC3=O)CC1", "note": "(stereo not given)", "activity change, negative = inhibition": "-3.34% (inactive)"}
{"compound": "Cc1ccc(-c2ccc(CCC(=O)O)n2-c2ccc(C(N)=O)cc2)cc1", "activity change, negative = inhibition": "-20.2% (inactive)"}
{"compound": "CCOc1ccc(CNC(=O)Cn2cc3c(n2)-c2c(oc(C(=O)N4CCCC4)c2C)CC3)cc1", "activity change, negative = inhibition": "-26.1% (inactive)"}
{"compound": "CC(C)(C)OC(=O)N1CCC(c2c(C(=O)N3CCc4ccccc4C3)cnn2-c2ccc(F)cc2)CC1", "activity change, negative = inhibition": "4.44% [at 57.1 µM] (inactive)"}
{"compound": "CCCCCn1c(=O)[nH]c2cc(C(=O)Nc3cc(C)cc(C)c3)ccc2c1=O", "activity change, negative = inhibition": "3.99% (inactive)"}
{"compound": "Cc1ccc(Nc2nnc(-c3ccc(C)c(S(=O)(=O)N4CCCCC4)c3)c3ccccc23)cc1", "activity change, negative = inhibition": "8.32% (inactive)"}
{"compound": "Cc1cc(C)c2nc(-c3ccco3)cc(C(=O)O)c2c1", "Potency": "39.8 µM (active)"}
{"compound": "O=C(Nc1cc(Cl)cc(Cl)c1)c1ccc2c(c1)N(Cc1cccc(Cl)c1)C(=O)c1ccccc1S2=O", "note": "(stereo not given)", "activity change, negative = inhibition": "3.3% (inactive)"}
{"compound": "COC(=O)c1ccc(COc2ccc(/C=C/C(=O)c3ccc(OC)c(CSCC(=O)O)c3)cc2OC)cc1", "Potency": "39.8 µM (active)"}
{"compound": "O=C(CSc1ncc(-c2ccccc2)[nH]1)Nc1ccc(F)cc1F", "activity change, negative = inhibition": "-39% (inactive)"}
{"compound": "O=C(Cn1ccc(=O)[nH]c1=O)Nc1ccc(C(=O)O)c(O)c1", "activity change, negative = inhibition": "-11% (inactive)"}
{"compound": "CC1CCCCC1NC(=O)CSc1nnc(-c2ccncc2)n1CCCN(C)C", "note": "(stereo not given)", "Potency": "44.7 µM (active)"}
{"compound": "Cc1cc(/C=C2/SC(=O)N(CC(=O)N3CCCC3)C2=O)c(C)n1C", "activity change, negative = inhibition": "-31.3% (inactive)"}
{"compound": "CC(C)Cn1c(-c2ccc(S(=O)(=O)N3CCOCC3)cc2)csc1=Nc1cc(Cl)ccc1Cl", "activity change, negative = inhibition": "-37.6% (inactive)"}
{"compound": "Cc1ccccc1Nc1nc(N)nc(CN2CCN(c3ccccn3)CC2)n1", "Potency": "50.1 µM (active)"}
{"compound": "Cc1csc2nc(COC(=O)c3ccccc3NC(=O)c3ccccc3Cl)cc(=O)n12", "activity change, negative = inhibition": "-0.509% (inactive)"}
{"compound": "Cc1ccc(C2C=C(c3ccc(Cl)cc3)Nc3nc(NC(=O)CCC(=O)O)nn32)cc1", "note": "(stereo not given)", "Potency": "79.4 µM (active)"}
{"compound": "Cn1c(SCC(=O)N2CCCc3ccccc32)ncc(C(=O)Nc2ccc(F)cc2)c1=O", "activity change, negative = inhibition": "1.92% (inactive)"}
{"compound": "CC(C)c1ccc(Cc2nnc(NCCCO)[nH]c2=O)cc1", "activity change, negative = inhibition": "-1.73% (inactive)"}
{"compound": "COc1ccc(-c2cn3nc(N4CCCC(C(=O)NCCCOC(C)C)C4)sc3n2)cc1", "note": "(stereo not given)", "activity change, negative = inhibition": "-28% (inactive)"}
{"compound": "CCCNC(=O)c1ccc(Cn2c(SCC(N)=O)nc3ccccc3c2=O)cc1", "activity change, negative = inhibition": "0.549% (inactive)"}
{"compound": "CCCSc1nc2sc3c(c2c(=O)n1-c1cccc(Br)c1)CC(C)(C)OC3", "activity change, negative = inhibition": "3.93% (inactive)"}
{"compound": "COc1cccc(NC(=S)NCc2ccccn2)c1", "activity change, negative = inhibition": "-30.1% (inactive)"}
{"compound": "O=C(CN1C(=O)COc2ccccc21)NCCN1CCc2ccccc2C1", "activity change, negative = inhibition": "-19.6% (inactive)"}
{"compound": "CCOc1ccc(-n2c(O)c(/C=N/c3ccnn3Cc3ccncc3)c3ccccc3c2=O)cc1", "activity change, negative = inhibition": "-19.4% (inactive)"}
{"compound": "COc1ccc(OC)c2sc(N3CCN(C(=O)C4COc5ccccc5O4)CC3)nc12", "note": "(stereo not given)", "activity change, negative = inhibition": "-3.92% (inactive)"}
{"compound": "Cc1ccc(Nc2nc(C)cc(C)c2C(N)=O)cc1", "activity change, negative = inhibition": "1.28% (inactive)"}
{"compound": "CC(=O)c1ccc(NC(c2ccc(F)cc2)c2nnc(-c3ccccc3)o2)cc1", "note": "(stereo not given)", "activity change, negative = inhibition": "-12.5% (inactive)"}
{"compound": "Cc1cccc(C(CC(=O)NCC2(c3ccccc3)CCCC2)c2ccccc2)c1O", "note": "(stereo not given)", "activity change, negative = inhibition": "3.1% [at 57.1 µM] (inactive)"}
{"compound": "CN(C)CCCNC(=S)NCc1ccc(Cl)cc1", "activity change, negative = inhibition": "11.6% (inactive)"}
{"compound": "Cc1cc(F)ccc1NC(=S)NCCc1ccccc1", "activity change, negative = inhibition": "-10.7% (inactive)"}
{"compound": "COc1ccc(S(=O)(=O)Nc2cc3c(C(=O)OC(C)C)c(C)oc3c3ccccc23)cc1", "activity change, negative = inhibition": "-13.1% (inactive)"}
{"compound": "CCC1CN(S(=O)(=O)c2cc(-c3cc(C)no3)ccc2C)c2cc(C)ccc2O1", "note": "(stereo not given)", "activity change, negative = inhibition": "4.05% (inactive)"}
{"compound": "C#CCN(N(C)c1ncc(C(F)(F)F)cc1Cl)S(=O)(=O)c1ccc2ccccc2c1", "activity change, negative = inhibition": "3.53% (inactive)"}
{"compound": "C/C=C\\C=C\\C(=O)N1CC2(CC(c3cccc(NC(=O)/C(C)=C\\C)c3)=NO2)C[C@H]1C(N)=O", "note": "(stereo not given in full)", "activity change, negative = inhibition": "-9.61% (inactive)"}
{"compound": "CSC(=S)N/N=C/c1c[nH]c2ccccc12", "Potency": "35.5 µM (active)"}
{"compound": "COc1ccc(-c2nc(CN3CCC(C(=O)NCc4ccccc4)CC3)c(C)o2)cc1OC", "activity change, negative = inhibition": "-9.57% (inactive)"}
{"compound": "O=C(Nc1ncc([N+](=O)[O-])s1)C1COc2ccccc2O1", "note": "(stereo not given)", "activity change, negative = inhibition": "-24% (inactive)"}
{"compound": "Brc1ccccc1C1Nc2cccc3cccc(c23)N1", "Potency": "44.7 µM (active)"}
{"compound": "COc1ccc(-c2noc(CSc3nc4ccc(C)cc4[nH]3)n2)cc1", "activity change, negative = inhibition": "-9.25% (inactive)"}
{"compound": "CC(C)c1ccc2c(c1)c(SC(C)(C)C)c(CC(C)(C)C(=O)O)n2Cc1ccc(Cl)cc1", "Potency": "inactive and 50.1 µM (active)"}
{"compound": "CC1Cc2cc(S(=O)(=O)CCC(=O)Nc3ccc(F)c(Cl)c3)ccc2N1C(=O)C1CC1", "note": "(stereo not given)", "activity change, negative = inhibition": "-6.1% (inactive)"}
{"compound": "O=C(NCCc1ccc(Cl)cc1)c1ccc2c(c1)N(Cc1ccc(F)cc1)C(=O)CS2", "activity change, negative = inhibition": "-2.79% (inactive)"}
{"compound": "CCc1ccc(C(=O)CC2(O)C(=O)N(CCc3ccccc3)c3ccc(Br)cc32)cc1", "note": "(stereo not given)", "activity change, negative = inhibition": "-18.3% (inactive)"}
{"compound": "O=S(=O)(O)Oc1c[nH]c2ccccc12", "Potency": "44.7 µM (active)"}
{"compound": "CCC(CC)C(=O)N1CCN(c2cccc(C)c2C)CC1", "activity change, negative = inhibition": "-21.9% (inactive)"}
{"compound": "Cc1ccc(S(=O)(=O)Oc2ccc(/C=N/NC(=O)c3ccncc3)cc2)cc1", "activity change, negative = inhibition": "-6.9% (inactive)"}
{"compound": "CCCS(=O)(=O)c1c(Nc2ccccc2C)sc(C(=O)c2ccccc2)c1N", "activity change, negative = inhibition": "-30.6% (inactive)"}
{"compound": "Nc1nnnn1/N=C/c1cccs1", "activity change, negative = inhibition": "-1.18% (inactive)"}
{"compound": "CCC(=O)N1c2ccccc2CC1C(=O)N1CCN(c2ccccc2F)CC1", "note": "(stereo not given)", "activity change, negative = inhibition": "-9.61% (inactive)"}
{"compound": "COc1ccc(CNC(=O)COCc2cc(-c3cccs3)on2)cc1OC", "activity change, negative = inhibition": "-0.39% (inactive)"}
{"compound": "CN(C)c1ccnc2sc3c(=O)n(Cc4ccccc4)cnc3c12", "activity change, negative = inhibition": "7.26% (inactive)"}
{"compound": "Cc1ccc(NC(=O)CSc2nc3ccccc3c3nc(CCn4cncc4C)nn23)cc1F", "activity change, negative = inhibition": "-16.9% (inactive)"}
{"compound": "Cc1nc2nc(NCc3cccc(Br)c3)[nH]n2c(=O)c1Cc1ccccc1", "activity change, negative = inhibition": "-11.6% (inactive)"}
{"compound": "CCN(CC)CCOCCOc1ccc(Cl)c2ccccc12", "Potency": "79.4 µM (active)"}
{"compound": "Cc1ccc(-c2nn3c(=O)cc(CN4CCN(S(=O)(=O)c5ccc(Cl)cc5)CC4)nc3s2)cc1", "activity change, negative = inhibition": "-2.85% (inactive)"}
{"compound": "CCOc1ccc(Nc2nc3c(S(=O)(=O)c4cccc(Cl)c4)nnn3c3ccsc23)cc1", "activity change, negative = inhibition": "-13% (inactive)"}
{"compound": "Cc1ccccc1CNC(=O)c1ccc(NC(=O)N2CCCCc3ccccc32)cc1", "activity change, negative = inhibition": "-1.37% (inactive)"}
{"compound": "COc1ccc(C(=O)Nc2ccccc2C(=O)N2CCN(c3ccccc3)CC2)cc1", "activity change, negative = inhibition": "-20.7% (inactive)"}
{"compound": "CSc1ccccc1NC(=O)CCS(=O)(=O)c1nc(-c2cccs2)cc(C(F)(F)F)n1", "activity change, negative = inhibition": "1.68% (inactive)"}
